Results on 8 compounds are retold here after PubChem BioAssay (NCI).

About 83,000 compounds went through this panel and 20% of them were active in at least one assay; those are over-represented in the sample as a whole.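 Single-concentration screen, 48 h exposure, 96-well plates. Endpoint: percent growth. Below 10 = active.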 Values without a mark were called inactive. Activity calls are given as the source filed them.

Test systems include NCI-H23 lung; NCI-H226 lung; NCI-H322M lung; HOP-62 NSCLC; NCI-H460 lung; HOP-92 NSCLC; NCI-H522 lung; A549/ATCC NSCLC; 786-0 renal; COLO 205 colon; DU-145 prostate; K-562 leukemia; MALME-3M melanoma; MDA-MB-231 breast; RXF 393 renal; SF-268 CNS; SF-295 CNS; SF-539 CNS; UACC-257 melanoma; M14 melanoma.
Common to all, as to assay: NCI-60 one-dose screen, 48 h (100 = growth as untreated, 0 = no growth, -100 = all killed)
Details in all cases: 10 µM unless noted

Regarding `COc1ccc(/C=C/C(=O)/C=C(/C=C/c2ccc(OC)c(OC)c2OC)OB(F)F)c(OC)c1OC`, the growth with NCI-H23 lung is 37.3%; with NCI-H226 lung, 75.6%; in the assay on NCI-H322M lung it was 91.8%; in the assay on HOP-62 NSCLC, 70.4%; in the assay on NCI-H460 lung, 43.6%; with HOP-92 NSCLC it was 79.5%. Also, the growth is 16.3% in the assay with NCI-H522 lung; 55.7% in the assay with A549/ATCC NSCLC; 14.1% with 786-0 renal; 7.86% (active) with COLO 205 colon; 42.9% in the assay on DU-145 prostate; 9.46% (active) in the assay with K-562 leukemia. Moreover, the growth is 16.4% with MALME-3M melanoma; 7.37% (active) with MDA-MB-231 breast; 6.5% (active) in the assay on RXF 393 renal; 31.9% with SF-268 CNS; 56.4% in the assay on SF-295 CNS; 32.9% with SF-539 CNS. Also, the growth with UACC-257 melanoma is 37%; in the assay with M14 melanoma it was 19.1%.
Regarding `COc1ccccc1N1CCN(CCCOc2ccc(OCCCN3CCN(c4ccccc4OC)CC3)c(C(=O)c3cc(OC)c(OC)c(OC)c3)c2)CC1`, the growth in the assay on NCI-H23 lung was 95.4%; in the assay with NCI-H226 lung, 111%; with NCI-H322M lung, 96.5%; in the assay on HOP-62 NSCLC, 113%; in the assay on NCI-H460 lung, 115%; in the assay with HOP-92 NSCLC, 94.2%. Moreover, the growth in the assay with NCI-H522 lung is 106%; in the assay on A549/ATCC NSCLC it was 109%; in the assay on 786-0 renal, 105%; in the assay on COLO 205 colon, 99.5%; in the assay on DU-145 prostate, 105%; in the assay on K-562 leukemia it was 67.6%. For the same compound, the growth is 113% in the assay on MALME-3M melanoma; 113% with MDA-MB-231 breast; 126% in the assay on RXF 393 renal; 110% in the assay on SF-268 CNS; 109% in the assay with SF-295 CNS; 107% in the assay with SF-539 CNS. Moreover, the results for the growth in the assay on UACC-257 melanoma and with M14 melanoma were 107% and 108%, respectively.
For `CC(C(C(=O)N1CCCCC1)N1CCCCC1)N1CCCCC1` (stereo not given), the growth is 107% in the assay with NCI-H23 lung; 109% in the assay with NCI-H226 lung; 119% in the assay on NCI-H322M lung; 96.7% in the assay on HOP-62 NSCLC; 114% in the assay with NCI-H460 lung; 112% with HOP-92 NSCLC. In addition, the growth in the assay with NCI-H522 lung is 93.1%; with A549/ATCC NSCLC it was 94%; in the assay on 786-0 renal, 108%; in the assay on COLO 205 colon it was 118%; with DU-145 prostate, 122%; in the assay on K-562 leukemia it was 94.7%. The growth with MALME-3M melanoma is 118%; in the assay on MDA-MB-231 breast, 112%; with RXF 393 renal, 112%; in the assay on SF-268 CNS, 115%; in the assay with SF-295 CNS, 117%; with SF-539 CNS it was 116%. The results for the growth in the assay on UACC-257 melanoma and with M14 melanoma were 101% and 103%, respectively.
Consider `Cc1cc(-c2ccccc2)nc2ccccc12`, for which the growth was 90.4% with NCI-H23 lung; 90.2% in the assay on NCI-H226 lung; 103% with NCI-H322M lung; 79.8% in the assay on HOP-62 NSCLC; 103% in the assay with NCI-H460 lung; 95.7% with HOP-92 NSCLC. Further, the growth is 90.5% in the assay with NCI-H522 lung; 90.2% with A549/ATCC NSCLC; 109% with 786-0 renal; 96.5% in the assay on COLO 205 colon; 112% with DU-145 prostate; 91.8% with K-562 leukemia. In addition, the growth in the assay on MALME-3M melanoma was 99.4%; in the assay on MDA-MB-231 breast it was 94.3%; with RXF 393 renal, 94.6%; in the assay on SF-268 CNS it was 94.7%; in the assay with SF-295 CNS it was 97.6%; with SF-539 CNS it was 98.2%. For the same compound, the growth with UACC-257 melanoma was 99.9%; with M14 melanoma, 96.6%.
As for `O=C(O)c1cccc(S(=O)(=O)c2ccccc2)c1`, the growth is 96.8% in the assay with NCI-H23 lung; 96.8% in the assay on NCI-H226 lung; 98.6% in the assay on NCI-H322M lung; 103% in the assay on HOP-62 NSCLC; 100% with NCI-H460 lung; 82.8% in the assay with HOP-92 NSCLC. For the same compound, the growth was 93.5% in the assay with NCI-H522 lung; 102% in the assay on A549/ATCC NSCLC; 108% with 786-0 renal; 104% in the assay with COLO 205 colon; 107% in the assay with DU-145 prostate; 107% with K-562 leukemia. The growth in the assay with MALME-3M melanoma was 87.7%; in the assay on MDA-MB-231 breast, 123%; with RXF 393 renal it was 101%; in the assay with SF-268 CNS, 103%; with SF-295 CNS, 95%; in the assay with SF-539 CNS it was 98.5%. For the same compound, the growth was 105% in the assay on UACC-257 melanoma and 95.9% in the assay on M14 melanoma.
In the case of `O=C(Nc1cccc(-n2ccc3c(NC(=O)c4ccccc4)nccc32)c1)Nc1ccc(Cl)c(C(F)(F)F)c1`, the growth in the assay on NCI-H23 lung was 13%; in the assay with NCI-H226 lung, 21.7%; with NCI-H322M lung, 39.5%; in the assay on HOP-62 NSCLC it was 33.4%; in the assay with NCI-H460 lung it was -0.783% (active); in the assay with HOP-92 NSCLC, 2.86% (active). For the same compound, the growth was -51.5% (active) with NCI-H522 lung; 9.59% (active) with A549/ATCC NSCLC; -14.8% (active) in the assay on 786-0 renal; -51.6% (active) with COLO 205 colon; -19.3% (active) in the assay with DU-145 prostate; 3.03% (active) with K-562 leukemia. Besides, the growth was 33.6% with MALME-3M melanoma; 13.7% with MDA-MB-231 breast; -41.7% (active) in the assay on RXF 393 renal; 8.59% (active) in the assay with SF-268 CNS; -6.24% (active) in the assay on SF-295 CNS; 8.31% (active) in the assay with SF-539 CNS. The figures for the growth in the assay on UACC-257 melanoma and in the assay with M14 melanoma were 46.2% and 2.96% (active), respectively.
`Nn1c(SCC(=O)Nc2cc(Cl)c(Cl)cc2Cl)nnc1-c1cc(F)c(Cl)cc1Cl`: the growth with NCI-H23 lung was 103%; in the assay on NCI-H226 lung, 138%; with NCI-H322M lung, 105%; in the assay on HOP-62 NSCLC, 91.3%; in the assay on NCI-H460 lung, 110%; with HOP-92 NSCLC it was 75.8%. Besides, the growth is 90.9% with NCI-H522 lung; 106% in the assay with A549/ATCC NSCLC; 98.4% with 786-0 renal; 106% in the assay on COLO 205 colon; 113% in the assay on DU-145 prostate; 90.2% in the assay with K-562 leukemia. For the same compound, the growth in the assay with MALME-3M melanoma is 121%; in the assay on MDA-MB-231 breast it was 127%; with RXF 393 renal, 151%; in the assay on SF-268 CNS, 110%; in the assay on SF-295 CNS it was 109%; in the assay on SF-539 CNS it was 108%. Moreover, the values for the growth in the assay on UACC-257 melanoma and in the assay on M14 melanoma were 108% and 96.7%, respectively.
Take `COc1cc(Nc2ncccc2C(=O)Nc2nc3ccc(F)cc3s2)cc(OC)c1OC`: the growth in the assay with NCI-H23 lung is 55.8%; in the assay on NCI-H226 lung, 57.2%; in the assay with NCI-H322M lung it was 90.8%; with HOP-62 NSCLC, 40.9%; in the assay with NCI-H460 lung, 74.1%; in the assay with HOP-92 NSCLC, 45.1%. The growth in the assay on NCI-H522 lung is 50.6%; in the assay on A549/ATCC NSCLC it was 65.6%; in the assay on 786-0 renal it was 22.9%; in the assay with COLO 205 colon it was 118%; with DU-145 prostate, 90.4%; with K-562 leukemia, 97%. The growth is 78.8% with MALME-3M melanoma; 71.4% in the assay on MDA-MB-231 breast; 139% in the assay with RXF 393 renal; 90% with SF-268 CNS; 15.6% in the assay with SF-295 CNS; 92.9% with SF-539 CNS. Further, the growth with UACC-257 melanoma was 86.4%; in the assay with M14 melanoma, 19.1%.
